In the supplement of paper PMC9262897, “Low-cost anti-mycobacterial drug discovery using engineered E. coli” (Nature Communications, 2022):
Counter-ions that a name gives are not always drawn. ± gives the standard deviation of the averaged measurements.

Assays:
Test in all cases: growth (OD600 after 10 h); higher = more growth (less inhibition)
[1] = test system: E. coli TESEC Alr+ wild-type control; details: compound 0.1 mM; raw OD600 reference: median of DMSO wells 0.241, cell-free background 0.041
Procedure: (§1)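 TESEC Mtb Alr E. coli, or the Alr+ wild-type control, in 384-well plates with Prestwick library compounds at 0.1 mM and 1% DMSO, across arabinose induction levels of 1E3 to 1E7 nM. Growth is read as OD600 after 10 h at 37 °C in triplicate biological replicates.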

E. coli TESEC Mtb Alr [2] = details: compound 0.1 mM
Procedure: as §1

E. coli TESEC Mtb Asd = details: compound 0.1 mM
Procedure: (§2)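 TESEC E. coli strains in which the native enzyme is deleted and replaced by arabinose-inducible Mtb Asd, DapB, CysH or TrpD, each grown in its selective medium. Strains were screened against the Prestwick library at 0.1 mM and 1% DMSO in 384-well format at low and high arabinose induction. Growth is read as OD600 after 10 h in triplicate.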

E. coli TESEC Mtb DapB = details: compound 0.1 mM
Procedure: as §2

[3] = test system: E. coli TESEC Alr+ wild-type control; details: compound 0.1 mM; raw OD600 reference: median of DMSO wells 0.49, cell-free background 0.052
Procedure: (§3)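 TESEC Mtb Alr E. coli (ΔaraC ΔtolC ΔentC Δalr ΔdadX, arabinose-inducible Mtb Alr) or the Alr+ wild-type control strain, grown in defined M9-fructose medium without D-alanine in 96-well plates with Prestwick library compounds at 0.1 mM and 1% DMSO. Low Alr induction is 0.1 µM arabinose and high induction is 10 mM arabinose.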

E. coli TESEC Mtb Alr [4] = details: compound 0.1 mM; remark: listed apart in the source
Procedure: as §3

[5] = arabinose 1000 nM, raw OD600 reference: median of DMSO wells 0.294, cell-free background 0.041
[6] = arabinose 10000 nM, raw OD600 reference: median of DMSO wells 0.264, cell-free background 0.041
[7] = arabinose 100000 nM, raw OD600 reference: median of DMSO wells 0.201, cell-free background 0.041
[8] = arabinose 1000000 nM, raw OD600 reference: median of DMSO wells 0.193, cell-free background 0.041
[9] = arabinose 10000000 nM, raw OD600 reference: median of DMSO wells 0.146, cell-free background 0.041
[10] = arabinose induction (level): High, raw OD600 reference: median of DMSO wells 0.331, cell-free background 0.041
[11] = arabinose induction (level): Low, raw OD600 reference: median of DMSO wells 0.417, cell-free background 0.041
[12] = arabinose induction (level): High, raw OD600 reference: median of DMSO wells […], cell-free background 0.041
[13] = arabinose induction (level): Low, raw OD600 reference: median of DMSO wells 0.227, cell-free background 0.041
[14] = arabinose 100 nM, raw OD600 reference: median of DMSO wells 0.413, cell-free background 0.052
[15] = arabinose 10000000 nM, raw OD600 reference: median of DMSO wells […], cell-free background 0.052

Row | Structure (SMILES) | growth [1] | growth (E. coli TESEC Mtb Alr [2]; [5]) | growth (E. coli TESEC Mtb Alr [2]; [6]) | growth (E. coli TESEC Mtb Alr [2]; [7]) | growth (E. coli TESEC Mtb Alr [2]; [8]) | growth (E. coli TESEC Mtb Alr [2]; [9]) | growth (E. coli TESEC Mtb Asd; [10]) | growth (E. coli TESEC Mtb Asd; [11]) | growth (E. coli TESEC Mtb DapB; [12]) | growth (E. coli TESEC Mtb DapB; [13]) | growth [3] | growth (E. coli TESEC Mtb Alr [4]; [14]) | growth (E. coli TESEC Mtb Alr [4]; [15])
1 | COc1ccc([C@@H]2CC(=O)c3c(O)cc(O[C@@H]4O[C@H](CO[C@@H]5O[C@@H](C)[C@H](O)[C@@H](O)[C@H]5O)[C@@H](O)[C@H](O)[C@H]4O)cc3O2)cc1O [Hesperidin] | 0.223 ± 0.0074 | 0.289 ± 0.016 | 0.251 ± 0.0089 | 0.205 ± 0.0089 | 0.177 ± 0.0064 | 0.145 ± 0.0031 | 0.22 ± 0.035 | 0.284 ± 0.06 | 0.188 ± 0.011 | 0.251 ± 0.034 | 0.521 ± 0.053 | 0.407 ± 0.0099 | 0.388 ± 0.028
2 | CCn1cc(C(=O)O)c(=O)c2ccc(C)nc21 [Nalidixic acid sodium salt] | 0.04987 ± 0.00029 | 0.0467 ± 0.0009 | 0.0394 ± 0.00056 | 0.0502 ± 0.0012 | 0.0413 ± 0.0013 | 0.05153 ± 0.00015 | 0.09847 ± 0.00049 | 0.0829 ± 0.0083 | 0.0992 ± 0.0072 | 0.0689 ± 0.0001 | 0.0678 ± 0.0015 | 0.0753 ± 0.014 | 0.0595 ± 0.0029
3 | COc1ccccc1O [Guaiacol] | 0.255 ± 0.0046 | 0.314 ± 0.0073 | 0.2742 ± 0.0019 | 0.192 ± 0.012 | 0.203 ± 0.012 | 0.135 ± 0.0042 | 0.212 ± 0.031 | 0.364 ± 0.063 | 0.19 ± 0.008 | 0.202 ± 0.028 | 0.558 ± 0.079 | 0.407 ± 0.016 | 0.356 ± 0.009
4 | O=C(O)c1cccnc1Nc1cccc(C(F)(F)F)c1 [Niflumic acid] | 0.113 ± 0.0057 | 0.0693 ± 0.0078 | 0.0488 ± 0.00046 | 0.145 ± 0.002 | 0.06687 ± 0.00065 | 0.099 ± 0.0016 | 0.15 ± 0.022 | 0.16 ± 0.018 | 0.172 ± 0.0053 | 0.209 ± 0.022 | 0.206 ± 0.046 | 0.244 ± 0.066 | 0.0999 ± 0.0073
5 | CC(=O)Oc1ccc(C(c2ccc(OC(C)=O)cc2)c2ccccn2)cc1 [Bisacodyl] | 0.202 ± 0.0032 | 0.245 ± 0.018 | 0.289 ± 0.016 | 0.219 ± 0.031 | 0.201 ± 0.0038 | 0.168 ± 0.0065 | 0.354 ± 0.011 | 0.24 ± 0.028 | 0.19 ± 0.011 | 0.2324 ± 0.0015 | 0.5 ± 0.016 | 0.39 ± 0.0062 | 0.39 ± 0.0069
6 | C[N+]1(CCCCC[N+]2(C)CCCC2)CCCC1 [Pentolinium bitartrate] | 0.24 ± 0.0027 | 0.282 ± 0.017 | 0.275 ± 0.0033 | 0.202 ± 0.014 | 0.1794 ± 0.0012 | 0.143 ± 0.0032 | 0.296 ± 0.037 | 0.424 ± 0.02 | 0.1752 ± 0.00061 | 0.185 ± 0.0091 | 0.515 ± 0.11 | 0.415 ± 0.011 | 0.361 ± 0.006
7 | CC(=O)Oc1cc(C(F)(F)F)ccc1C(=O)O [Triflusal] | 0.224 ± 0.0053 | 0.275 ± 0.0064 | 0.259 ± 0.0086 | 0.186 ± 0.019 | 0.177 ± 0.0042 | 0.14 ± 0.004 | 0.218 ± 0.009 | 0.367 ± 0.082 | 0.207 ± 0.0034 | 0.206 ± 0.015 | 0.555 ± 0.033 | 0.376 ± 0.011 | 0.315 ± 0.011
8 | Cc1onc(-c2c(F)cccc2Cl)c1C(=O)N[C@@H]1C(=O)N2[C@@H]1SC(C)(C)[C@@H]2C(=O)O [Flucloxacillin sodium] | 0.228 ± 0.0096 | 0.2863 ± 0.0017 | 0.26 ± 0.0097 | 0.186 ± 0.022 | 0.172 ± 0.006 | 0.136 ± 0.0023 | 0.265 ± 0.056 | 0.432 ± 0.059 | 0.196 ± 0.0025 | 0.259 ± 0.034 |  | 0.412 ± 0.015 | 0.33 ± 0.021
9 | C=CC(N)CCC(=O)O (stereo not drawn) [Vigabatrin] | 0.239 ± 0.005 | 0.279 ± 0.014 | 0.278 ± 0.0034 | 0.213 ± 0.013 | 0.191 ± 0.0036 | 0.148 ± 0.0044 | 0.313 ± 0.06 | 0.389 ± 0.089 | 0.174 ± 0.0095 | 0.192 ± 0.014 | 0.586 ± 0.13 | 0.411 ± 0.014 | 0.361 ± 0.046
10 | O=C(Cn1ccnc1[N+](=O)[O-])NCCO [Etanidazole] | 0.2444 ± 0.00084 | 0.306 ± 0.015 | 0.258 ± 0.0028 | 0.213 ± 0.0053 | 0.178 ± 0.0091 | 0.138 ± 0.0056 | 0.318 ± 0.027 | 0.423 ± 0.0082 | 0.202 ± 0.006 | 0.232 ± 0.0081 |  | 0.406 ± 0.012 | 0.358 ± 0.016
11 | O=C(CCCN1CC=C(n2c(=O)[nH]c3ccccc32)CC1)c1ccc(F)cc1 [Droperidol] | 0.178 ± 0.0085 | 0.241 ± 0.005 | 0.225 ± 0.0067 | 0.175 ± 0.014 | 0.105 ± 0.0018 | 0.152 ± 0.0037 | 0.205 ± 0.056 | 0.359 ± 0.058 | 0.184 ± 0.015 | 0.206 ± 0.029 |  | 0.409 ± 0.0085 | 0.276 ± 0.0059
12 | C=C1/C(=C\C=C2/CCC[C@]3(C)[C@@H]([C@H](C)CCCC(C)C)CC[C@@H]23)C[C@@H](O)C[C@@H]1O [Alfacalcidol] | 0.0884 ± 0.006 | 0.0977 ± 0.004 | 0.051 ± 0.0012 | 0.143 ± 0.018 | 0.065 ± 0.0018 | 0.121 ± 0.002 | 0.219 ± 0.033 | 0.301 ± 0.066 | 0.234 ± 0.012 | 0.226 ± 0.018 |  | 0.4206 ± 0.0018 | 0.149 ± 0.023
13 | O=C(NCC(O)CO)c1c(I)c(C(=O)NCC(O)CO)c(I)c(N(CCO)C(=O)CO)c1I (stereo not drawn) [Ioversol] | 0.257 ± 0.0068 | 0.308 ± 0.017 | 0.288 ± 0.013 | 0.208 ± 0.015 | 0.192 ± 0.0057 | 0.169 ± 0.0037 | 0.477 ± 0.014 | 0.46 ± 0.019 | 0.202 ± 0.015 | 0.256 ± 0.028 |  | 0.408 ± 0.015 | 0.362 ± 0.017
14 | CC(CN1c2ccccc2Sc2ccccc21)N(C)C (stereo not drawn) [Promethazine hydrochloride] | 0.197 ± 0.0039 | 0.215 ± 0.013 | 0.2742 ± 0.0025 | 0.197 ± 0.018 | 0.13 ± 0.0016 | 0.157 ± 0.004 | 0.139 ± 0.0045 | 0.254 ± 0.021 | 0.221 ± 0.016 | 0.245 ± 0.012 |  | 0.409 ± 0.014 | 0.334 ± 0.0051
15 | CC(C)CC(=O)N[C@H](C(=O)N[C@H](C(=O)N[C@@H](CC(C)C)[C@@H](O)CC(=O)N[C@@H](C)C(=O)N[C@@H](CC(C)C)[C@@H](O)CC(=O)O)C(C)C)C(C)C [Pepstatin A] | 0.226 ± 0.0077 | 0.307 ± 0.0049 | 0.271 ± 0.0051 | 0.234 ± 0.043 | 0.202 ± 0.02 | 0.15 ± 0.0034 | 0.419 ± 0.028 | 0.427 ± 0.064 | 0.172 ± 0.0073 | 0.246 ± 0.046 |  | 0.412 ± 0.005 | 0.345 ± 0.036
